High-throughput results deposited in PubChem by National Center for Advancing Translational Sciences (NCATS).
Hits are enriched below; roughly 17% of the tested compounds scored in any of these assays.
HepG2 viability – HepG2 cytotoxicity, counter-screen for TGF-b inhibitors | Potency, µM (series often up to 46.1 µM), inactives show top-dose activity change, negative = cytotoxicity, actives largely listed as cytotoxic | HepG2 CAGA-GFP viability, ATP luminescence, 18 h | actives 0.76% (n = 410,000)
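HepG2 CAGA-GFP cells (1000/well, DMEM with 1% FBS) received compound, then TGF-beta at 500 pg/mL final, and were incubated 18 hours at 37 degrees C. Viability was read by CellTiter-Glo luminescence. Media-only wells were set as complete cell-killing and DMSO as no toxicity.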
TDP1 cell noCPT – qHTS for Inhibitors of human tyrosyl-DNA phosphodiesterase 1 (TDP1): qHTS in cells in absence of CPT. Potency, µM (highest dose often 46.2 µM), for the others: at the top dose activity change, negative = growth inhibition, actives largely listed as inhibitors. DT40 Tdp1-/- hTDP1 cells, no CPT, ATP luminescence, 48 h. actives 15% (n = 420,000); note: % is set by controls: 0 for no effect and ±100 for the full control effect; nearly all actives have a fitted effect of over 55% in size
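Camptothecin absent (DMSO only). Human TDP1-complemented DT40 knockout cells, 400 cells/well, 37 °C for minimum 48 hr; ATP measured via CellTiter-Glo, 30 min dark incubation, luminescence.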
TGFb SMAD3 inh – inhibitors of TGF-b signaling; HepG2 CAGA-GFP TGF-b/SMAD3 reporter, GFP fluorescence, 18 h; TGF-beta stimulated, 500 pg/mL final; Potency, µM (series often up to 46.1 µM), inactives show at the highest dose activity, negative = inhibition, hits mostly inhibitors; actives 1.2% (n = 410,000); note: % is set by controls: 0 for no effect and ±100 for the full control effect; nearly all actives have a fitted effect of over 65% in size
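Cell-based qHTS in HEPG2 carrying a CAGA-GFP Smad reporter; compounds added before 500 pg/mL final TGF-beta, 18 h incubation at 37 degrees C, GFP fluorescence quantified per cell by imaging cytometry.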
ATXN viability – cell viability loss in ATXN counter-screen; S2 cells (HEK-293 line with an ATXN2-luciferase reporter) viability, CellTiter-Fluor protease fluorescence, 24 h; Potency, µM (series often up to 56.7 µM), usual class: cytotoxic; actives 0.49% (n = 400,000); AID 651635; note: nearly all actives have a fitted effect of over 40% in size
ATXN2 expr inh – ATXN2 expression inhibition. AID 1745845. actives 0.72% (n = 360,000). Potency, µM (top dose mostly 57 µM), without a hit: at the highest dose activity change, negative = inhibition, actives largely listed as inhibitors. HEK-293 ATXN2-luciferase reporter, luminescence, 24 h; note: % is set by controls: 0 for no effect and ±100 for the full control effect; nearly all actives have a fitted effect of over 55% in size
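ATXN2-luciferase reporter cells (luciferase flanked by upstream and downstream ATXN2 gene portions) were treated 24 h at 37 °C with compounds at up to 57 uM. SteadyGlo luminescence gave expression; GF-AFC fluorescence gave viability.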
TDP1 cell CPT – DT40-hTDP1 cell growth loss with CPT. chicken DT40 Tdp1-/-;hTDP1 cells + 20 nM CPT, ATP luminescence, 48 h. Potency, µM (series often up to 46.2 µM), without a hit: at the highest dose activity change, negative = growth inhibition, most hits filed as inhibitors. actives 12% (n = 420,000). AID 686979; note: % is set by controls: 0 for no effect and ±100 for the full control effect; nearly all actives have a fitted effect of over 55% in size
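Chicken DT40 Tdp1-/- cells complemented with human TDP1, 400 cells/well, exposed to compounds plus 20 nM camptothecin for at least 48 h at 37 C; viability read as ATP content by CellTiter-Glo luminescence.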
Starred values were filed as active, the others as inactive; i = inactive; ? = inconclusive; . = not tested or not shown; [ ] = another dose, or the depositor's remark. Calls come from the whole dose curve; as a rule, active = well fitted curve in the direction sought with a large enough effect; inconclusive = small, poorly fitted or top-dose-only effect, or another doubt; inactive = no such curve, though single readings can be large; an effect the other way counts as inactive or inconclusive. Potency is the fitted concentration of half-maximal effect.

SMILES | HepG2 viability | TDP1 cell noCPT | TGFb SMAD3 inh | ATXN viability | ATXN2 expr inh | TDP1 cell CPT
Cc1ccc2c(CC(=O)Nc3c(C(=O)c4ccc(F)cc4)oc4ccccc34)coc2c1 | -3% | -20% | -2% | i | 9% | -1%
Cc1c(C(=O)Nc2nc(-c3ccccn3)cs2)oc2ccccc12 | -23% | 3.7µM* | ? | i | -30% | 5.2µM*
Cc1ccc(-c2nc3ccccc3o2)cc1NC(=S)NC(=O)/C=C/c1ccco1 | -8% | 2.9µM* | 8% | i | 1% | 2.9µM*
CCCS(=O)(=O)c1nc(S(=O)(=O)c2ccc(C)cc2)c(NCCCn2ccnc2)s1 | 0% | 21% | 6% | i | -2% | -9%
Cc1ccc2nccnc2c1 | 5.6µM* | 3.2µM* | 8.9µM* | . | . | 3.5µM*
O=C(Nc1nc2ccc(S(=O)(=O)N3CCCC3)cc2s1)c1ccccn1 | -8% | 2.9µM* | -1% | ? | -37% | 6.5µM*
COc1c([N+](=O)[O-])ccc(N)c1N | 2% | -21% | -1% | . | . | -18%
COC(=O)c1ccc(NC(=O)Cn2nc(-c3ccncc3)nc2SCC(=O)Nc2nccs2)cc1 | -10% | -5% | 13% | i | -18% | -15%
CCC1CCCCN1CCCNC(=O)CNC(=O)c1nn(-c2ccc(OC)c(Cl)c2)c(=O)c2ccccc12 (stereo unspecified) | -5% | -26% | 1% | ? | -20% | -11%
Cc1ccc(-c2nnc3sc(C4COc5ccccc5O4)nn23)cc1 (stereo unspecified) | 8% | 23µM* | 21% | i | 2% | ?
CC(C)C(=O)Nc1ccc(Sc2ccc(F)cc2)cc1 | -3% | 16µM* | 22% | i | -5% | 16µM*
O=C(O)c1cc([N+](=O)[O-])ccc1-c1ccc([N+](=O)[O-])cc1C(=O)O | 5% | 3% | -2% | . | . | 2%
CCOc1ccc(C(=O)CCC(=O)Nc2ccc(C)c(S(=O)(=O)N3CCCCC3)c2)cc1 | 3% | 16µM* | -9% | i | -7% | -15%
O=C(CSc1ccc(Br)cc1)Nc1ccc(N2CCOCC2)cc1 | 2% | 1% | -2% | ? | -3% | -14%
N[C@H](C(=O)O)c1cccc(O)c1 | . | -9% | . | . | . | 4%
Cc1cccc2cc(CN(C(=O)c3ccc(N4CCCCC4)cc3)C3CC3)c(N3CCC(O)CC3)nc12 | . | -24% | . | i | . | -1%[9.04 µM]
O=C(N[C@@H](Cc1ccccc1)C(=O)OCc1ccccc1)c1nc[nH]c1C(=O)N1CCN(c2ccccc2)CC1 | -53% | ? | ? | . | ? | ?
Cc1ccc(S(=O)(=O)N(C)c2ccccc2C(=O)Nc2c(F)cccc2F)cc1 | 9% | -3% | 0% | i | 11% | -13%
CC(C)C(=O)NCCc1nc(-c2ccc(Cl)cc2)no1 | 1% | -19% | -4% | i | 27% | 6%
Cc1sc(=NC(=O)c2ccco2)n(C)c1-c1ccc(F)cc1 | 1% | 16µM* | 6% | i | 26% | ?
O=C(Cc1ccc(Cl)cc1)Nc1ccccc1N1CCOCC1 | -16% | 16µM* | 0% | i | -11% | ?
COc1ccc(NC(=O)CCc2c(C)nc3c(-c4ccccc4)c(C)nn3c2C)cc1Cl | 0% | ? | 3% | i | 0% | ?
CN(C(=O)c1c(O)c2ccccc2n(C)c1=O)c1ccccc1 | . | -20% | . | i | 12% | 14%
